Measured values published in PubChem BioAssay AID1159580 (chemical genetic matrix, 2015).
“And” between values parts separate entries of the source, which are not always exact repeats. Identical values can stand only once. Among all 5,500 compounds or so, about 2,000 (36%) were called active. Roughly 18% stayed inconclusive and do not appear here. Cut-off read from the data, not from the text of the source: active = normalized growth mostly below about 0.91 (no sharp cut-off); inconclusive = no clear call, values can overlap the other calls; inactive = mostly above about 0.92. The list shows a part of the results.

Experiment: chemical genetic growth profiling, strain panel (AID 1159580);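 note: tested at 20 µM; growth read once vehicle control cultures reached saturation at 30 °C; 1 = growth at the plate median or of vehicle wells; lower values mean less growth of the strain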
Conditions: S. cerevisiae deletion strains, growth OD

Measured: normalized growth

CN1Cc2c(N)cccc2C(c2ccccc2)C1 (centres undefined)
inactive: locus YAL013W, strain DEP1, active compounds read low 1.01 | locus YAL021C, strain ccr4, active compounds read low 0.991 | locus YAL026C, strain drs2, active compounds read low 0.997 | locus YAL030W, strain snc1, active compounds read low 0.996 | locus YAL040C, strain CLN3, active compounds read low 0.991 | locus YBL061C, strain skt5, active compounds read low 1.01 | locus YBR009C, strain hhf1, active compounds read low 1.02 | locus YBR021W, strain FUR4, active compounds read low 1.01 | locus YBR023C, strain chs3, active compounds read low 1.02 | locus YBR171W, strain sec66, active compounds read low 1.02 | locus YBR229C, strain ROT2, active compounds read low 1.01 | locus YBR231C, strain swc5, active compounds read low 1 | locus YBR279W, strain paf1, active compounds read low 1.03 | locus YCL011C, strain gbp2, active compounds read low 1 | locus YCL016C, strain dcc1, active compounds read low 0.997 | locus YCL029C, strain bik1, active compounds read low 1 | locus YCL061C, strain MRC1 (second series), active compounds read low 0.989 | locus YCL069W, strain vba3, active compounds read low 1.01 | locus YCR088W, strain abp1, active compounds read low 1.01 | locus YDL005C, strain med2, active compounds read low 1 | locus YDL035C, strain GPR1, active compounds read low 1.02 | locus YDL040C, strain nat1, active compounds read low 1.01 | locus YDL074C, strain BRE1, active compounds read low 0.993 | locus YDL101C, strain DUN1, active compounds read low 1.01 | locus YDL134C, strain PPH21, active compounds read low 1.01 | locus YDL185W, strain tfp1, active compounds read low 1.01 | locus YDL192W, strain arf1, active compounds read low 1.02 | locus YDR001C, strain nth1, active compounds read low 1.01 | locus YDR069C, strain doa4, active compounds read low 1.02 | locus YDR101C, strain arx1, active compounds read low 1.01 | locus YDR137W, strain rgp1, active compounds read low 1.01 | locus YDR150W, strain NUM1, active compounds read low 1 | locus YDR159W, strain sac3, active compounds read low 1 | locus YDR162C, strain NBP2, active compounds read low 1.02 | locus YDR195W, strain ref2 1.02 | locus YDR297W, strain sur2, active compounds read low 1.01 | locus YDR318W, strain mcm21, active compounds read low 1.02 | locus YDR334W, strain swr1, active compounds read low 1.01 | locus YDR335W, strain msn5, active compounds read low 1.02 | locus YDR363W, strain ESC2, active compounds read low 0.963 | locus YDR388W, active compounds read low 1.02 | locus YDR392W, strain spt3, active compounds read low 0.938 | locus YDR502C, strain sam2, active compounds read low 1.01 | locus YEL003W, strain gim4, active compounds read low 1.01 | locus YEL037C, strain rad23, active compounds read low 1.01 | locus YEL061C, strain CIN8 (second series), active compounds read low 1 | locus YEL061C, strain CIN8, active compounds read low 1 | locus YER002W, strain NOP16, active compounds read low 1.01 | locus YER015W, strain faa2, active compounds read low 1.02 | locus YER016W, strain bim1, active compounds read low 1.01 | locus YER110C, active compounds read low 1.02 | locus YER111C, strain swi4, active compounds read low 1.01 | locus YER155C, strain BEM2 (second series), active compounds read low 1.01 | locus YER155C, strain BEM2, active compounds read low 1.01 | locus YER167W, strain BCK2, active compounds read low 1.02 | locus YFR010W, strain ubp6, active compounds read low 1.03 | locus YGL078C, strain dbp3, active compounds read low 1 | locus YGL086W, strain mad1, active compounds read low 0.999 | locus YGL167C, strain pmr1, active compounds read low 1.01 | locus YGL173C, strain kem1, active compounds read low 1.02 | locus YGL227W, strain vid30, active compounds read low 1.01 | locus YGL240W, strain doc1, active compounds read low 1.02 | locus YGL248W, strain PDE1, active compounds read low 0.991 | locus YGL253W, strain hxk2, active compounds read low 1 | locus YGR078C, strain PAC10, active compounds read low 0.991 | locus YGR135W, strain pre9, active compounds read low 1.04 | locus YGR229C, strain SMI1, active compounds read low 1.02 | locus YGR252W, strain gcn5, active compounds read low 1 | locus YHR013C, strain ard1, active compounds read low 0.995 | locus YHR027C, strain rpn1, active compounds read low 1.02 | locus YHR030C, strain SLT2, active compounds read low 1.01 and 1.07 | locus YHR079C, strain IRE1 (second series), active compounds read low 1.01 | locus YHR079C, strain IRE1, active compounds read low 0.985 | locus YHR094C, strain hxt1, active compounds read low 1.02 | locus YHR129C, strain ARP1, active compounds read low 1.01 | locus YHR142W, strain chs7, active compounds read low 1.01 | locus YHR200W, strain rpn10, active compounds read low 1.02 | locus YIL066C, strain RNR3, active compounds read low 1 | locus YIL073C, strain SPO22, active compounds read low 1.08 | locus YIL125W, strain kgd1, active compounds read low 1.01 | locus YIR030C, strain dcg1, active compounds read low 1.01 | locus YJL092W, strain hpr5, active compounds read low 1.01 | locus YJL095W, strain BCK1 (second series), active compounds read low 1.01 | locus YJL095W, strain BCK1, active compounds read low 0.983 and 0.981 | locus YJL115W, strain asf1, active compounds read low 1.02 | locus YJL129C, strain trk1, active compounds read low 1 | locus YJL134W, strain LCB3, active compounds read low 1.01 | locus YJL154C, strain vps35, active compounds read low 1.01 | locus YJL164C, strain tpk1, active compounds read low 0.981 | locus YJL166W, strain qcr8, active compounds read low 1.01 | locus YJL168C, strain set2, active compounds read low 1.01 | locus YJL187C, strain SWE1 (second series), active compounds read low 0.983 | locus YJR043C, strain POL32, active compounds read low 0.973 | locus YJR066W, strain TOR1, active compounds read low 0.933
